# Test results reported in PubChem BioAssay (Tox21).
# Unmarked numbers belong to inactive results. Results filed as inconclusive are left out. A call without a number means that no potency is given here. Active and inactive are the calls of the source. Unless noted, calls come from the whole dose curve.
# What was measured:
# [1] = qHTS assay to identify small molecule antagonists of the estrogen receptor beta (ER-beta) signaling pathway - cell viability counter screen (AID 1259382; active = well fitted curve in the direction sought with a large enough effect in the repeat runs; an effect the other way counts as inactive or inconclusive;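 note: HEK293T cells carrying ER-beta-UAS-bla reporter stimulated with estradiol; series mostly up to about 92 µM; nearly all actives have a fitted effect of over 55% in size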)
# How it was run: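 ER-beta-UAS-bla HEK293T cells (2,000/well, 2% charcoal-stripped FBS) were pre-incubated 6 hr at 37C, then given compound plus 1nM final 17-beta-estradiol for 16 hr. Viability was read in the same wells by CellTiter-Glo luminescence after 30 min at room temperature.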
# [2] = target: Estrogen receptor (Homo sapiens) (UniProt P03372); test: qHTS assay to identify small molecule agonists of the estrogen receptor alpha (ER-alpha) signaling pathway in the presence of an antagonist (AID 1259383); note: nearly all actives have a fitted effect of over 15% in size; note: potency is the fitted concentration of half-maximal effect; for activation: top concentration of the series differs between compounds
# How it was run: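 VM7Luc4E2 cells (endogenous full-length ER-alpha, 4×ERE-luciferase) were precultured 5 days in phenol red-free medium with 10% charcoal-stripped FBS, given 10.0nM ICI-182,780 (final), then treated with compounds at 15 concentrations for 22hr at 37C; luminescence read with ONE-Glo.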
# [3] = target: Thyrotropin receptor (Homo sapiens) (UniProt P16473); test: qHTS assay to identify small molecule antagonists of the thyroid stimulating hormone receptor (TSHR) signaling pathway (AID 1259385); note: nearly all actives have a fitted effect of over 20% in size
# How it was run: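 Antagonist mode: compound-treated TSHR-expressing HEK293 cells were stimulated with 1.5 ng/mL TSH (final) in presence of Ro20-1724 for 30 min at RT. HTRF cAMP detection after 1 h; each compound tested at 15 concentrations, triplicate.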
# [4] = qHTS assay to identify small molecule agonists of the estrogen receptor alpha (ER-alpha) signaling pathway in the presence of an antagonist - cell viability counter screen (AID 1259386; active = well fitted curve in the direction sought with a large enough effect in the repeat runs; an effect the other way counts as inactive or inconclusive;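 note: series mostly up to about 92 µM; cells exposed to compounds for 22 h at 37 °C before the viability read; nearly all actives have a fitted effect of over 30% in size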)
# How it was run: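 VM7Luc4E2 cells (endogenous full-length ER-alpha, 4×ERE-luciferase) were held 5 days in phenol red-free medium with 10% charcoal-stripped FBS, plated, then given 10.0nM ICI-182,780 and compounds at 15 concentrations for 22hr at 37C; viability read by CellTiter-Fluor fluorescence.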
# [5] = target: Progesterone receptor (Homo sapiens) (UniProt P06401); test: qHTS assay to identify small molecule agonists of the progesterone receptor (PR) signaling pathway (AID 1346784); note: nearly all actives have a fitted effect of over 30% in size
# How it was run: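 Agonist qHTS: compounds pinned onto 3,000 PR-UAS-bla HEK 293T cells per well in charcoal-stripped serum medium, 16hr at 37C, then beta-lactamase activity measured by LiveBLAzer FRET fluorescence after 2 hours at room temperature.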
# [6] = target: Progesterone receptor (Homo sapiens) (UniProt P06401); test: qHTS assay to identify small molecule antagonists of the progesterone receptor (PR) signaling pathway (AID 1346795; active = well fitted inhibition curve with a large enough effect in the signal ratio in the repeat runs, not every such curve was filed as active; the % refers to the signal ratio; note: potency is the fitted concentration of half-maximal effect)
# How it was run: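 Antagonist mode with agonist R5020 at 1 nM final and 16 hr incubation at 37C. Reporter was beta-lactamase driven by UAS in HEK293T (PR-UAS-bla), 2% charcoal-stripped serum; signal from LiveBLAzer FRET substrate, 2 hr at room temperature.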
# [7] = qHTS assay to identify small molecule antagonists of the progesterone receptor (PR) signaling pathway - cell viability counter screen (AID 1346798; active = well fitted curve in the direction sought with a large enough effect in the repeat runs; an effect the other way counts as inactive or inconclusive; note: series mostly up to about 92 µM; nearly all actives have a fitted effect of over 50% in size)
# How it was run: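 Cytotoxicity read as CellTiter-Glo luminescence (30 min, room temperature) in the same wells as the beta-lactamase readout. HEK293T PR-UAS-bla cells in charcoal-stripped 2% FBS received compound and R5020, then 16 h at 37C, 5% CO2.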
# [8] = qHTS assay to identify small molecule agonists of the progesterone receptor (PR) signaling pathway - cell viability counter screen (AID 1346799); note: nearly all actives have a fitted effect of over 45% in size
# How it was run: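 Cytotoxicity measured by CellTiter-Glo luminescence (30 min, RT) in the same wells as the PR beta-lactamase agonist read. Those HEK293T cells had 16 h compound treatment at 37 C in 2% charcoal-stripped FBS medium.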
# [9] = qHTS assay to identify small molecule agonists or antagonists of the thyroid stimulating hormone receptor (TSHR) signaling pathway - wild type cell line counter screen (AID 1259384)
# How it was run: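 Counter screen in untransfected Hek293: compounds (15-point titration, triplicate) plus phosphodiesterase inhibitor Ro20-1724 added after 18 h plating; 30 min RT. Intracellular cAMP via competitive d2/cryptate immunoassay, 1 h incubation.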
# [10] = qHTS assay to identify small molecule antagonists of the TGF-beta/Smad signaling pathway - cell viability counter screen (AID 1346824; active = well fitted curve in the direction sought with a large enough effect in the repeat runs; an effect the other way counts as inactive or inconclusive; note: nearly all actives have a fitted effect of over 50% in size)
# How it was run: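 Cytotoxicity counter-screen run in the same wells as the beta-lactamase Smad reporter read: CellTiter-Glo luminescence after 30 min at room temperature. HEK 293T SBE-bla cells had 5 hr compound exposure at 37 C with TGF-beta1 (0.25 ng/mL stock).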
# Estrogen receptor (Homo sapiens), sequence (P03372 whole entry, looked up): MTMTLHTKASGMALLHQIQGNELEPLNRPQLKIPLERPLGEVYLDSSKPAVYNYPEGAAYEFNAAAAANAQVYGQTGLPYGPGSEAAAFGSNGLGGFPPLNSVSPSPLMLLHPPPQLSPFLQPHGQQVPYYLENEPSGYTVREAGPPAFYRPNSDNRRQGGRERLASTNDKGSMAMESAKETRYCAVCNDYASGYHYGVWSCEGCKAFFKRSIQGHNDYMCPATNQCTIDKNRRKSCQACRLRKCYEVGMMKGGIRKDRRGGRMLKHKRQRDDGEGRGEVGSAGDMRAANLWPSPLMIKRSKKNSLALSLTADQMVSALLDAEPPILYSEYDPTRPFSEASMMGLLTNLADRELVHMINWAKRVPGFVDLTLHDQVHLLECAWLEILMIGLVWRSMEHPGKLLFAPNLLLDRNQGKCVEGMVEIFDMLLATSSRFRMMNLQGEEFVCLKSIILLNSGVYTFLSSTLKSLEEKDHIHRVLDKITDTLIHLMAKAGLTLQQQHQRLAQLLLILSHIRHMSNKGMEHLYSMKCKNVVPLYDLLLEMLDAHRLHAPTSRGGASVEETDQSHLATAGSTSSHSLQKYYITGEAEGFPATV
# Progesterone receptor (Homo sapiens), sequence (P06401 whole entry, looked up): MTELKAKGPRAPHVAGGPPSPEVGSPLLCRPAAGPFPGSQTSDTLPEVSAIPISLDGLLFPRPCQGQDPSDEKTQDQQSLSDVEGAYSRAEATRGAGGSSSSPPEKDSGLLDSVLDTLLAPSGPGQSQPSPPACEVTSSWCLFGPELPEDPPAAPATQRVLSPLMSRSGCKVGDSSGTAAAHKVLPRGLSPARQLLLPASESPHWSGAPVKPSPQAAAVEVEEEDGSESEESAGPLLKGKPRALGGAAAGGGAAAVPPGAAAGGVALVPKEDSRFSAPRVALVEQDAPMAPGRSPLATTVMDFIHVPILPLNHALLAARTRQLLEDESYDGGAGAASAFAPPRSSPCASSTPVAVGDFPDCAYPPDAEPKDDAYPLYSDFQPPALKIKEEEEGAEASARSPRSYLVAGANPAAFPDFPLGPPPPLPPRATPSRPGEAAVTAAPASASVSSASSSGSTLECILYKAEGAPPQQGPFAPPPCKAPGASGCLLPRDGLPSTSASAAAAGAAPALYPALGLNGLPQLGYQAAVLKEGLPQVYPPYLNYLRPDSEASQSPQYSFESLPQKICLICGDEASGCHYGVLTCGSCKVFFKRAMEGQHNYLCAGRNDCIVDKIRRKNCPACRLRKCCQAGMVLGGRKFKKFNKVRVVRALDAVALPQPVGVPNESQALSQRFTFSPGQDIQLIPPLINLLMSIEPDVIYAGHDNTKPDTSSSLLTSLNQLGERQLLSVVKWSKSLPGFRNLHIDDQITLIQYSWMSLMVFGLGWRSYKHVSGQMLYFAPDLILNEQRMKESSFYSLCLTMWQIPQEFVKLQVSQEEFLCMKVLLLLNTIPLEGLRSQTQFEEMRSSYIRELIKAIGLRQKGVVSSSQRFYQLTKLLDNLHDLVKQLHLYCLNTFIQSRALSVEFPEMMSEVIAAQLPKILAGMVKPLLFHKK
# Thyrotropin receptor (Homo sapiens), sequence (P16473 whole entry, looked up): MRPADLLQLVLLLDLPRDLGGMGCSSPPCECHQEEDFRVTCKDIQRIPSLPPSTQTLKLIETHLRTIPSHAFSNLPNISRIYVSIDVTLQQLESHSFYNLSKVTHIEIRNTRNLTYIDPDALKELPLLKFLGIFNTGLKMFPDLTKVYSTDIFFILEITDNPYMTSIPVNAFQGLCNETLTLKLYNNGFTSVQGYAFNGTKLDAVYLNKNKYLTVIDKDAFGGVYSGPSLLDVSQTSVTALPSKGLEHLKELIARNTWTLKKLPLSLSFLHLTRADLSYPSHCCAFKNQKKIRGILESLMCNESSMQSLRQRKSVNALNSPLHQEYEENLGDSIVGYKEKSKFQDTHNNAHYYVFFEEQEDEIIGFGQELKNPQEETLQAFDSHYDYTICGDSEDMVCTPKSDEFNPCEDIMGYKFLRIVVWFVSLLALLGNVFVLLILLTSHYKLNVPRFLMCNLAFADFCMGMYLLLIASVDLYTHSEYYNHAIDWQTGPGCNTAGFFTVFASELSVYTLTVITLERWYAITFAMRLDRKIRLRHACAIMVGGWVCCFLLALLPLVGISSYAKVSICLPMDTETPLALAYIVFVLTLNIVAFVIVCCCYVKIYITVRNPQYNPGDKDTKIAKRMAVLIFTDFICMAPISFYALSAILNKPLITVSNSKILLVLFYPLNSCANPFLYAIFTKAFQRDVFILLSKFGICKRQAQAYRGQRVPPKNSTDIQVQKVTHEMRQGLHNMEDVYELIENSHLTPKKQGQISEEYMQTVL
smiles,measurement,setting,value
CC(C)C(=O)Nc1cccc(C2CN3CCSC3=N2)c1 (stereo not drawn),outcome,[1],inactive
same,Potency,[2],inactive
same,outcome,[3],inactive
same,outcome,[4],inactive
same,Potency,[5],inactive
same,Potency,[6],inactive
same,outcome,[7],inactive
same,Potency,[8],inactive
CCNC(=O)C(C)OC(=O)Nc1ccccc1 (stereo not drawn),outcome,[1],inactive
same,Potency,[2],inactive
same,outcome,[9],inactive
same,outcome,[4],inactive
same,Potency,[5],inactive
same,Potency,[6],inactive
same,Potency,[8],inactive
CC(=O)O[C@@H]1CC2C3CCc4cc(OC(=O)c5ccccc5)ccc4C3CCC2(C)[C@H]1OC(C)=O (stereo partly drawn),outcome,[1],inactive
same,Potency,[2],0.0473 µM (active)
same,outcome,[9],inactive
same,outcome,[4],inactive
same,Potency,[5],inactive
same,Potency,[8],inactive
same,outcome,[10],inactive
CCCCC(O)/C=C(C)/C=C/C=C/C(=O)N1CCCC1=O (stereo not drawn),outcome,[1],inactive
same,Potency,[2],inactive
same,outcome,[3],inactive
same,outcome,[4],inactive
same,Potency,[5],inactive
same,Potency,[6],inactive
same,outcome,[7],inactive
CC(C)(O)CCCC1=CCC(C=O)CC1 (stereo not drawn),outcome,[1],inactive
same,Potency,[2],inactive
same,outcome,[9],inactive
same,outcome,[4],inactive
same,Potency,[5],inactive
same,Potency,[6],inactive
same,outcome,[7],inactive
same,Potency,[8],inactive
same,outcome,[10],inactive
Cc1nc2ccc(Cl)cc2[nH]1,outcome,[1],inactive
same,Potency,[2],inactive
same,outcome,[9],inactive
same,outcome,[4],inactive
same,Potency,[5],inactive
same,Potency,[6],inactive
same,outcome,[7],inactive
same,Potency,[8],inactive
same,outcome,[10],inactive
COC(=O)c1ccc(C(=O)O)cc1,outcome,[1],inactive
same,Potency,[2],inactive
same,outcome,[9],inactive
same,outcome,[4],inactive
same,Potency,[5],inactive
same,outcome,[7],inactive
same,Potency,[8],inactive
same,outcome,[10],inactive
CCC(C)SSC(C)CC (stereo not drawn),outcome,[1],inactive
same,Potency,[2],inactive
same,outcome,[9],inactive
same,outcome,[3],inactive
same,outcome,[4],inactive
same,Potency,[5],inactive
same,Potency,[6],inactive
same,outcome,[7],inactive
same,outcome,[10],inactive
O=C(CCBr)N1CCN(C(=O)CCBr)CC1,outcome,[1],inactive
same,Potency,[2],inactive
same,outcome,[9],inactive
same,outcome,[3],inactive
same,outcome,[4],inactive
same,Potency,[5],inactive
same,Potency,[8],inactive
same,outcome,[10],inactive
CCO[Si](CC(C)C)(OCC)OCC,outcome,[1],inactive
same,Potency,[2],inactive
same,outcome,[9],inactive
same,outcome,[3],inactive
same,outcome,[4],inactive
same,Potency,[5],inactive
same,Potency,[6],inactive
same,outcome,[10],inactive
CC(C)(C)C(=O)CC(=O)C(C)(C)C,outcome,[1],inactive
same,Potency,[2],inactive
same,outcome,[9],inactive
same,outcome,[4],inactive
same,Potency,[5],inactive
same,Potency,[6],inactive
same,outcome,[7],inactive
same,Potency,[8],inactive
same,outcome,[10],inactive
CN(C)CCc1c[nH]c2ccc(C[C@H]3COC(=O)N3)cc12,outcome,[1],inactive
same,Potency,[2],inactive
same,outcome,[9],inactive
same,outcome,[3],inactive
same,outcome,[4],inactive
same,Potency,[5],inactive
same,outcome,[7],inactive
same,Potency,[8],inactive
CC(C)(C)OC(=O)c1ccccc1C(=O)O,outcome,[1],inactive
same,Potency,[2],inactive
same,outcome,[9],inactive
same,outcome,[3],inactive
same,outcome,[4],inactive
same,Potency,[5],inactive
same,Potency,[6],inactive
same,Potency,[8],inactive
same,outcome,[10],inactive
CC(=O)c1ccc2ccc3ccccc3c2c1,outcome,[1],inactive
same,Potency,[2],inactive
same,outcome,[9],inactive
same,outcome,[3],inactive
same,outcome,[4],inactive
same,Potency,[5],inactive
same,Potency,[6],9.63 µM (active)
same,outcome,[10],inactive
CCc1ccc(CC)cc1,outcome,[1],inactive
same,Potency,[2],inactive
same,outcome,[3],inactive
same,outcome,[4],inactive
same,Potency,[5],inactive
same,Potency,[6],inactive
same,outcome,[7],inactive
same,Potency,[8],inactive
CCCCC(CC)COC(=O)CC#N (stereo not drawn),outcome,[1],inactive
same,Potency,[2],inactive
same,outcome,[9],inactive
same,outcome,[4],inactive
same,Potency,[5],inactive
same,Potency,[6],inactive
same,Potency,[8],inactive
same,outcome,[10],inactive
OCCC(F)(F)C(F)(F)C(F)(F)C(F)(F)C(F)(F)C(F)(F)F,outcome,[1],inactive
same,Potency,[2],inactive
same,outcome,[9],inactive
same,outcome,[4],inactive
same,Potency,[5],inactive
same,Potency,[6],inactive
same,outcome,[7],inactive
same,outcome,[10],inactive
CCN1CCN(C(=O)N[C@@H](C(=O)N[C@@H]2C(=O)N3C(C(=O)O)=C(CSc4nnnn4C)CS[C@H]23)c2ccc(O)cc2)C(=O)C1=O,outcome,[1],inactive
same,Potency,[2],inactive
same,outcome,[9],inactive
same,outcome,[3],inactive
same,outcome,[4],inactive
same,outcome,[7],inactive
same,Potency,[8],inactive
COC(=O)/C=C(\C)CCC=C(C)C,outcome,[1],inactive
same,Potency,[2],inactive
same,outcome,[9],inactive
same,outcome,[4],inactive
same,Potency,[5],inactive
same,Potency,[6],inactive
same,outcome,[7],inactive
same,Potency,[8],inactive
same,outcome,[10],inactive
CC(=O)Oc1ccc(C(C)=O)cc1,outcome,[1],inactive
same,Potency,[2],inactive
same,outcome,[9],inactive
same,outcome,[3],inactive
same,outcome,[4],inactive
same,Potency,[5],inactive
same,Potency,[6],inactive
same,Potency,[8],inactive
COc1cc(S(N)(=O)=O)cc(C(=O)O)c1OC,outcome,[1],inactive
same,Potency,[2],inactive
same,outcome,[9],inactive
same,outcome,[4],inactive
same,outcome,[7],inactive
same,Potency,[8],inactive
same,outcome,[10],inactive
CCCCCCCCCCCCCCCCN(C)C,"activity change, negative = cytotoxicity",[1],6.11% [at 8.39 µM]
same,activation,[2],0.651% [at 8.39 µM]
same,cAMP activity change,[9],-1.46% [at 8.39 µM]
same,"activity change, negative = inhibition",[3],1.02% [at 8.39 µM]
same,"activity change, negative = cytotoxicity",[4],0.513% [at 8.39 µM]
same,"activity change, negative = cytotoxicity",[7],-0.0264% [at 8.39 µM]
same,"activity change, negative = cytotoxicity",[8],-6.19% [at 8.39 µM]
same,"viability change, negative = cytotoxic",[10],3.18% [at 6.97 µM]
CC(C)(O)c1ccc(C(C)(C)O)cc1,outcome,[1],inactive
same,Potency,[2],inactive
same,outcome,[9],inactive
same,outcome,[4],inactive
same,Potency,[5],inactive
same,Potency,[6],inactive
same,outcome,[7],inactive
same,Potency,[8],inactive
same,outcome,[10],inactive
Clc1ccc2c(c1)Nc1ccccc1S2,outcome,[1],inactive
same,Potency,[2],inactive
same,outcome,[9],inactive
same,outcome,[3],inactive
same,outcome,[4],inactive
same,Potency,[6],7.5 µM (active)
same,outcome,[7],inactive
same,Potency,[8],inactive
same,outcome,[10],inactive
COCc1nnc(-c2ccc[n+]([O-])c2)n1-c1c(Cl)c(Cl)cc2[nH]c(=O)c(=O)[nH]c12,outcome,[1],inactive
same,Potency,[2],inactive
same,outcome,[9],inactive
same,outcome,[4],inactive
same,Potency,[5],inactive
same,outcome,[7],inactive
same,Potency,[8],inactive
COc1cnc(NS(=O)(=O)c2ccc(N)cc2)nc1,outcome,[1],inactive
same,Potency,[2],inactive
same,outcome,[9],inactive
same,outcome,[4],inactive
same,Potency,[5],inactive
same,Potency,[6],inactive
same,outcome,[7],inactive
same,Potency,[8],inactive
same,outcome,[10],inactive
CC(C)C[P+](C)(CC(C)C)CC(C)C,outcome,[1],inactive
same,Potency,[2],inactive
same,outcome,[9],inactive
same,outcome,[3],inactive
same,outcome,[4],inactive
same,Potency,[5],inactive
same,outcome,[7],inactive
same,Potency,[8],inactive
same,outcome,[10],inactive
O=CN1CCCCC1,outcome,[1],inactive
same,Potency,[2],inactive
same,outcome,[3],inactive
same,outcome,[4],inactive
same,Potency,[5],inactive
same,Potency,[6],inactive
same,outcome,[7],inactive
same,Potency,[8],inactive
